PubChem BioAssay AID624341 (National Center for Advancing Translational Sciences (NCATS), 2012)
The source made the active and inactive calls.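 How the source made its calls: active means potency half-inhibition concentration of 75 µM or lower; inconclusive means potency above 75 µM but under 100 µM; inactive means potency of 100 µM or higher.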

target: Ubiquitin carboxyl-terminal hydrolase 7 (Homo sapiens) (UniProt Q93009); experiment: Inhibitors of USP1/UAF1: Hit Validation in USP7 Diubiquiting Gel Assay; conditions: USP7 K63 diubiquitin cleavage, SDS-PAGE gel densitometry
Sequence (Q93009 whole entry, looked up): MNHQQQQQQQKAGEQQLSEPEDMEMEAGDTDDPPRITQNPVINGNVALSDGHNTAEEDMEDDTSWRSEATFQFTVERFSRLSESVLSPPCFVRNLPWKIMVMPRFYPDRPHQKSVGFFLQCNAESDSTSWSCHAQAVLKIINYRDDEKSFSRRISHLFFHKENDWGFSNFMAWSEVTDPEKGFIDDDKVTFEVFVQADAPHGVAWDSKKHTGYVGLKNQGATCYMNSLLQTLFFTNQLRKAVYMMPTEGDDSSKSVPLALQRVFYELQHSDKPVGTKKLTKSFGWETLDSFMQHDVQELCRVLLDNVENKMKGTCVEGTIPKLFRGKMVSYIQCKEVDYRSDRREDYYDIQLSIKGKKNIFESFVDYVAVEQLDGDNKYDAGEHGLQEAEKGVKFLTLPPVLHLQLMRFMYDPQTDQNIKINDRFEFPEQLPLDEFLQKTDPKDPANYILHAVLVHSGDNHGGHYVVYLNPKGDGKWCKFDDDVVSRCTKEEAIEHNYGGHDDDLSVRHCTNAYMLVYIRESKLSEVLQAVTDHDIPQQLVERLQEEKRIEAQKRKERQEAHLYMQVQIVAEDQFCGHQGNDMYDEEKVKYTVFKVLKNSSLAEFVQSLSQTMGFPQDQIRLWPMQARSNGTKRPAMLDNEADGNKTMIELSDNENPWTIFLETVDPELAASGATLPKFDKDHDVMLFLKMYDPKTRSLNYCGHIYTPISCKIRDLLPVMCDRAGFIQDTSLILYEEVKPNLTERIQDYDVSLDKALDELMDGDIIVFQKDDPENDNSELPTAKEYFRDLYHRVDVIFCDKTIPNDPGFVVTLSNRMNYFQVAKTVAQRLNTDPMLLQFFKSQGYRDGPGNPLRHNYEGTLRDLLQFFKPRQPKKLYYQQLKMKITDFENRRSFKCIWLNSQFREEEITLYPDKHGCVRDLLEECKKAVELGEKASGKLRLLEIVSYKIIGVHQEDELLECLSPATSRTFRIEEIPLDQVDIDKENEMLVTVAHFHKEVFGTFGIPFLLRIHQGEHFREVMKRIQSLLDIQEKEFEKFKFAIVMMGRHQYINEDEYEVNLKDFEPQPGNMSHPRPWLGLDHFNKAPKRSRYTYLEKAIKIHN
From the text: Deubiquitinating enzymes (DUBs) are a class of enzymes that can cleave isopeptide bond formed between the C-terminal carboxylate of ubiquitin and a lysine side-chain amino group on the target protein. Among them, ubiquitin specific proteases (USPs) constitute the largest DUB family. Human USPs are emerging as promising targets for pharmacological intervention because of their connection to a number of human diseases, including prostate, colon and breast cancer (1, 2), pediatric acute lymphoblastic leukemia (3), and familial cylindromatosis (4). The advantage of inhibiting USPs lies in the potential specificity of therapeutic intervention that can lead to better efficacy and reduce nonspecific side effects. In a collaboration between the University of Delaware and the NIH Chemical Genomics Center, a high-throughput screen assay was developed to screen for USP1/UAF1 inhibitors. This miniaturized assay has a fluorescent read-out and is used to screen the NIH Molecular Libraries Small Molecule Repository (MLSMR) in order to identify a small molecule that inhibits USP1. Follow-up assays have also been developed to further test the hits from the primary screen. This assay validates the hits identified from the primary screen using a USP7 diubiquiting gel assay. NIH Chemical Genomics Center [NCGC] NIH Molecular Libraries Probe Centers Network [MLPCN] MLPCN Grant: DA030552-01 Assay Submitter (PI): Zhihao Zhuang, University of Delaware 1. Priolo, C., et al. (2006) The isopeptidase USP2a protects human prostate cancer from apoptosis. Cancer Res 66, 8625-8632 2. Popov, N., et al. (2007) The ubiquitin-specific protease USP28 is required for MYC stability. Nat Cell Biol 9, 765-774 3. […]
The inhibition assay contains 5 nM USP7, 2 microM K63 linked diubiquitin, and inhibitors at varied concentrations (0.08 microM - 114 microM). […] The intensity of the individual diubiquitin and monoubiquitin band was quantified using Quantity One 4.3.1 (Biorad, Hercules, CA). The percentage of the conversion was determined and used to calculate the reaction rate. […]

Potency, active:
Cc1ccccc1-c1nc(NCc2cccs2)c2ccccc2n1 19.4 µM
Cc1cccc(CNc2ccnc(-c3ccccc3C(F)(F)F)n2)c1 20.9 µM
FC(F)(F)c1ccccc1-c1nc(NCc2cccs2)c2ccccc2n1 37.8 µM
